mHTT-CaM PPI inh: mutant huntingtin-calmodulin interaction inhibitors – biochemical, AlphaScreen, primary screen | P42858 | AlphaScreen His-mHTT/GST-CaM binding, luminescence | inhibition, % at 15 µM | 3.6% of 190,000 active | AID 1671202, 2021;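 also: 0% = both proteins with DMSO and 100% = one protein alone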
Pf apPOL inh: Pf-apPOL inhibitors, biochemical, fluorescence; Plasmodium falciparum apicoplast DNA polymerase (apPOL); Recombinant Pf-apPOL, molecular beacon fluorescence, 1.5 h; inhibition, % at 10 µM; 0.25% of 210,000 active; AID 1794808, 2022
Active calls of the source: *; · = no result shown; ! = not confirmed by another sample. Many of the other results were omitted from the sample, so hits are more common in it than they were. Rule as the data show it: active = inhibition above about 50%; inactive = the rest.

SMILES | mHTT-CaM PPI inh | Pf apPOL inh
COc1ccc(C2CN(S(=O)(=O)c3ccc(OC)c(OC)c3)CCN2C)cc1 (stereo not drawn) | 27.7 | 4.2
O=C(O)c1ccc(S(=O)(=O)NC2CCCC2)cc1 | -1.1 | -1.0
COc1cccc(-c2nc(=S)c3c([nH]2)Oc2c(cccc2OC)C3)c1O | 52.9* | 43.2
CC(C)C(C1=C(O)CC(C)(C)CC1=O)C1C(=O)CC(C)(C)CC1=O (stereo not drawn) | -6.9 | ·
Nc1nc2ccccc2n1Cc1ccccc1 | 3.1 | -4.1
COc1ccccc1/C=C1\C(=O)Nc2ccc(Br)cc21 | 30.0 | 3.3
COc1ccccc1-c1ccc2oc(C3CCCN3C(=O)C(C)C)nc2c1 (stereo not drawn) | 46.6 | 0.1
Cc1c(-c2ccc(/C=C3\SC(=N)NC3=O)o2)ccc([N+](=O)[O-])c1C | 41.0 | 1.9
COc1ccc(CNC(=O)CCc2nc3ccc(C)cc3c(=O)n2C)cc1 | -6.8 | 3.0
O=C(CCc1csc2nc(C3CC3)cn12)NCc1cccs1 | -4.0 | -7.1
O=c1oc2ccccc2cc1-c1nnc(Nc2c(F)cccc2F)s1 | 12.0 | -9.2
c1cc(Nc2cccc3nccnc23)c2nccnc2c1 | 22.5 | -12.7
Cc1nccn1CC(C)C(=O)O (stereo not drawn) | -0.5 | 1.2
Cc1ccccc1C1OC2(C(=O)c3ccccc3C2=O)C2C(=O)N(C3CCCCC3)C(=O)C12 (stereo not drawn) | 6.0 | -2.1
O=C1c2ccccc2C(=O)c2c1oc1c3c(ccc21)OCN(C1CCS(=O)(=O)C1)C3 (stereo not drawn) | 90.7* | 69.0*!
CCCCN(C)c1nc(CC)c2c(c1C#N)CC(C)(C)OC2 | -72.0 | -1.4
CC(=O)C1=C(O)C(=O)N(CC2CCCO2)C1c1ccc(F)cc1 (stereo not drawn) | 0.7 | -4.5
CCOc1cccc(C2CC(c3cccc(OC)c3)=NC3(CCN(C)CC3)N2)c1O (stereo not drawn) | 34.9 | 3.6
Cc1cc(-c2ccc(/C=C/[N+](=O)[O-])o2)c([N+](=O)[O-])cc1C | 65.0* | 3.0
Cc1cccc(CS(=O)(=O)N2CC(c3nc(Cc4ccccc4)no3)C2)c1 | -12.9 | -8.3
O=C(OCC12CC3CC(CC(C3)C1)C2)c1ccccc1 | -35.4 | -1.2
O=C(c1cccc(N2CCNC(c3ccccc3)C2)n1)N1CCN(c2ccc(F)cc2)CC1 (stereo not drawn) | 50.7* | -6.5
O=C(Nc1cccs1)N1CCCC(c2nnc(C(F)(F)F)o2)C1 (stereo not drawn) | -1.7 | -0.7
CSc1ccc(C2Nc3cccc4cccc(c34)N2)cc1 | 69.3* | ·
Cn1c(=O)c2nc(-c3ccccc3I)oc2c2ccccc21 | 1.0 | -1.4
SMILES | mHTT-CaM PPI inh | Pf apPOL inh
Cc1ccc(C(=O)N2CC3CC2CC3NS(C)(=O)=O)cc1F (stereo not drawn) | 2.3 | 5.9
Cn1nc(C(=O)NCc2ccc3c(c2)OCO3)c2c1CCN(C(=O)c1ccc(F)cc1)C2 | 51.2* | -13.6
COc1ccccc1CNc1ccc2c(c1)ncn2C1CCCCC1 | 55.0* | -4.0
O=C(O)CS(=O)(=O)c1ccccc1[N+](=O)[O-] | · | 10.2
c1ccc2c(c1)nnn2CCSCCn1nnc2ccccc21 | 1.0 | 5.1
COc1cccc(C(=O)Nc2ccc(-n3nncc3-c3ccccc3)cc2)c1OC | 57.0* | -6.8
CCC(=O)NC(c1ccccc1)c1ccc2cccnc2c1O (stereo not drawn) | 100.0* | -0.1
O=C(O)Cn1cc([N+](=O)[O-])nc1Cl | -6.5 | ·
COc1ccc(C)cc1NC(=O)C1CCCN(c2cnn(C)c(=O)c2)C1 (stereo not drawn) | 53.3* | -8.3
CCn1cc2c3c(cccc31)CN(C(=O)c1ccc(F)cc1)CC2 | 29.6 | -6.4
CCCN(CCC)S(=O)(=O)c1ccc(C(=O)Nc2nnc(N=Cc3ccccc3)s2)cc1 | 10.0 | 3.9
O=c1oc2c(-c3ccc(Cl)cc3)cc(O)cc2s1 | 80.0* | 0.1
Cc1nc2c(C(=O)NCCc3ccc(Cl)cc3)c[nH]n2c(=O)c1Cc1ccccc1F | 74.0* | -3.4
CC1CCc2cc(F)cc3c(O)c(C(=O)NCCN4CCOCC4)c(=O)n1c23 (stereo not drawn) | 26.0 | -83.1
O=C(O)CC(C(=O)O)c1c[nH]c2ccccc12 (stereo not drawn) | 2.5 | -11.3
Cc1c(C(=O)NCCc2ccccc2)oc2ccc(S(=O)(=O)N3CCCCC3)cc12 | -7.0 | -6.5
COc1ccc(CCNC(=O)CCC(=O)N2CC3CCCN3c3ccccc32)cc1OC (stereo not drawn) | 26.3 | -4.9
O=C1CCCC2=C1C(c1cc([N+](=O)[O-])ccc1O)C1=C(N2)c2ccccc2C1=O (stereo not drawn) | 56.0* | 3.8
Cc1ccc(C2CC(c3cccs3)=NN2C(=O)CN(C)C(=O)C2CCCC2)cc1 (stereo not drawn) | 60.8* | -0.9
CCCNC(=O)c1cncc(-c2ccc(F)cc2F)c1 | 12.4 | 62.2*
COCCNC(=O)C1CCCc2c1[nH]c1ccccc21 (stereo not drawn) | 11.8 | 2.0
COc1ccc2c(=O)c(Oc3ccccc3)c(C)oc2c1OC | -6.0 | -8.0
Cn1c(=O)n(C)c2cc(N=Cc3ccc(Br)c([N+](=O)[O-])c3)ccc21 | 29.0 | -5.2
COc1ccc(C(CCN2CCCC(C)C2)c2c(OC)cc(OC)c3c(C)cc(=O)oc23)cc1 (stereo not drawn) | 20.5 | -8.4
O=[N+]([O-])c1ccccc1C1Nc2ccc(Br)cc2C2C=CCC21 (stereo not drawn) | 57.4* | -24.7
SMILES | mHTT-CaM PPI inh | Pf apPOL inh
COc1ccc(NC(=O)CSc2nccn2C)cc1 | -2.5 | 4.5
CCC(C)NC(=O)N1CCC2(CC1)Nc1cc(F)ccc1-n1cccc12 (stereo not drawn) | 37.3 | -2.9
CCCCSc1nnc2c(n1)OC(c1cc3c(cc1[N+](=O)[O-])OCO3)Nc1ccccc1-2 (stereo not drawn) | 77.2* | -3.5
CCN(CC)c1ccc(N=Cc2ccc(O)cc2)cc1 | 86.0* | -8.1
COc1ccccc1N1CCN(C(=O)CCC(=O)N2CCN(c3ccccc3OC)CC2)CC1 | -1.9 | 1.0
CC(C)C(=O)NC(/C=C/c1ccccc1)c1cc([N+](=O)[O-])c2cccnc2c1O (stereo not drawn) | 5.0 | -3.9
CCc1ccc(-c2csc(Nc3cccc(OC)c3)n2)cc1 | 67.1* | 2.2
Oc1c(Cl)cc(Cl)cc1C=Nc1c(-c2ccco2)nc2ccccn12 | 64.0* | -2.4
CN1CCC(NC(=O)c2ccc3c(c2)N(C(=O)c2ccc(F)cc2)CC3)CC1 | -0.5 | -0.6
COc1ccc(C2/C=C\CC(OCc3ccccc3)CC(=O)N2Cc2cccc(F)c2)cc1 (stereo not drawn) | 99.5* | -7.1
COc1ccc(C2=CC(c3cccc(Br)c3)n3ncnc3N2)cc1OC (stereo not drawn) | 36.2 | -4.0
Cc1ccc(N(C(=O)Cc2ccccc2)C2C=CS(=O)(=O)C2)cc1Cl (stereo not drawn) | -4.4 | 3.0
Cc1cccc2sc(NC(=O)CCS(=O)(=O)c3ccc(Br)s3)nc12 | 5.0 | -2.1
